Assay [1] has as its target T1, Aurora kinase A (Homo sapiens) (UniProt O14965).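 Also: values are mean percent inhibition.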
T1 sequence (whole entry): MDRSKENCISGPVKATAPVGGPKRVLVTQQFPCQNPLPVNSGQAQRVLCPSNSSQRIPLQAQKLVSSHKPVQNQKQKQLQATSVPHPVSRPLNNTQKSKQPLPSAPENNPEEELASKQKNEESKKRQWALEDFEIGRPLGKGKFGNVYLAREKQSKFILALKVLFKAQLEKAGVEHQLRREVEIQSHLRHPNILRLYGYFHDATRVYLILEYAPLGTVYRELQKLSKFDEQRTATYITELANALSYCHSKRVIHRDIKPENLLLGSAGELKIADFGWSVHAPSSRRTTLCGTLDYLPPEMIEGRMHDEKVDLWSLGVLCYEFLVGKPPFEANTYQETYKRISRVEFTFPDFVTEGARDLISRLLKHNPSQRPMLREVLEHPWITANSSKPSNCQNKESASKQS
Particulars: at 1 µM.

For assay [2], the target named is Aurora kinase B (Homo sapiens) (UniProt Q96GD4). Particulars: at 0.1 µM.
Assay [3] shares this target. Particulars: at 1 µM.
Assay [4] addresses T2, Aurora kinase C (Homo sapiens) (UniProt Q9UQB9).
T2 sequence (whole entry): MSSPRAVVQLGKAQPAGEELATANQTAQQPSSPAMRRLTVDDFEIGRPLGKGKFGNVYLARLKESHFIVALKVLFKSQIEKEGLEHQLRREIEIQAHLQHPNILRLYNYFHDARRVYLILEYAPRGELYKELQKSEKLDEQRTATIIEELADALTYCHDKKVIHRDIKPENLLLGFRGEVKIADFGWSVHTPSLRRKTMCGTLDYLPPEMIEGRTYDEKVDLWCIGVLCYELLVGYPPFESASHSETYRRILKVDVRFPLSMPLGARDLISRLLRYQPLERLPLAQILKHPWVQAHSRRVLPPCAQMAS
Particulars: at 0.1 µM.

In assay [5] the target is T2, Aurora kinase C (Homo sapiens). Particulars: at 1 µM.
The target of assay [6] is Serine/threonine-protein kinase 10 (Homo sapiens) (UniProt O94804). Particulars: at 0.1 µM.
The target is the same in assay [7]. Particulars: at 1 µM.
In assay [8] the target is T3, Mitogen-activated protein kinase kinase kinase kinase 2 (Homo sapiens) (UniProt Q12851).
T3 sequence (whole entry): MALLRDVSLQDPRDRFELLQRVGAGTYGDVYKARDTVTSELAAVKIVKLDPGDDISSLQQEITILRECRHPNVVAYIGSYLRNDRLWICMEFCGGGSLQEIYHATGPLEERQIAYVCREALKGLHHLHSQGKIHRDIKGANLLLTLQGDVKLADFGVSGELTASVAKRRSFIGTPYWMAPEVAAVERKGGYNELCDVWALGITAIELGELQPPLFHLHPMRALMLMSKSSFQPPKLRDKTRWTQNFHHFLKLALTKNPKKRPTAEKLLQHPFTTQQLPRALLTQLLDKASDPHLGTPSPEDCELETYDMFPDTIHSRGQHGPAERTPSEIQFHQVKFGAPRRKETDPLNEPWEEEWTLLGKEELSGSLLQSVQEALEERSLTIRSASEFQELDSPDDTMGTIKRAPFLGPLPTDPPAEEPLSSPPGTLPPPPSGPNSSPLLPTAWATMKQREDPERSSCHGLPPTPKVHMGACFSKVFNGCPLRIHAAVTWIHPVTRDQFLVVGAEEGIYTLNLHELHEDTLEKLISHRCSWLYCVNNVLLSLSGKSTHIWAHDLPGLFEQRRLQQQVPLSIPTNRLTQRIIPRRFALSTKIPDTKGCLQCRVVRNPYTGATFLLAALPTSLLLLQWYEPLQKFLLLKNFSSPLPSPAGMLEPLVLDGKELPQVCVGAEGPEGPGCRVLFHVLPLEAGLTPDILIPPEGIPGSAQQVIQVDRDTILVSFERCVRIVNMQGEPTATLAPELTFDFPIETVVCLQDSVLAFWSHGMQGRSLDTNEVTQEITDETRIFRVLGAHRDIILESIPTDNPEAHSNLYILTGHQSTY
Particulars: at 0.1 µM.

Assay [9] addresses T3, Mitogen-activated protein kinase kinase kinase kinase 2 (Homo sapiens). Particulars: at 1 µM.
The target in assay [10] is Mitogen-activated protein kinase kinase kinase kinase 4 (Homo sapiens) (UniProt O95819). Particulars: at 0.1 µM.
The target is the same in assay [11]. Particulars: at 1 µM.
The target of assay [12] is Dual specificity mitogen-activated protein kinase kinase 1 (Homo sapiens) (UniProt Q02750). Particulars: at 0.1 µM.
The target is the same in assay [13]. Particulars: at 1 µM.
In assay [14] the target is Misshapen-like kinase 1 (Homo sapiens) (UniProt Q8N4C8). Particulars: at 0.1 µM.
Assay [15] has the same target. Particulars: at 1 µM.
Assay [16] concerns the target T4, Serine/threonine-protein kinase 4 (Homo sapiens) (UniProt Q13043).
T4 sequence (whole entry): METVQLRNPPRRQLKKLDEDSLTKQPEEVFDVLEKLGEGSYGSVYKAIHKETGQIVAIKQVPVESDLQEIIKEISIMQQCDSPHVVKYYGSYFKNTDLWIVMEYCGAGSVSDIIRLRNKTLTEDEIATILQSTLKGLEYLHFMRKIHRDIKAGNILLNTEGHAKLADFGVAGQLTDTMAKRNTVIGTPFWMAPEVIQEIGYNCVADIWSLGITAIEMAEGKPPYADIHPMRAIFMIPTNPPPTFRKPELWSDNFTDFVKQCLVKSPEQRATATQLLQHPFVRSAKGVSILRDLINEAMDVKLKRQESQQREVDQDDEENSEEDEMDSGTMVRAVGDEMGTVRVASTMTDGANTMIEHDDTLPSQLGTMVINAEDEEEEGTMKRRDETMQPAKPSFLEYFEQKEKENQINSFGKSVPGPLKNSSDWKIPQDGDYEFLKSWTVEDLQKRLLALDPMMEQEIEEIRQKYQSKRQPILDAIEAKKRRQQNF
Particulars: at 0.1 µM.

For assay [17], the target named is T4, Serine/threonine-protein kinase 4 (Homo sapiens). Particulars: at 1 µM.
Assay [18] has as its target T5, Serine/threonine-protein kinase 3 (Homo sapiens) (UniProt Q13188).
T5 sequence (whole entry): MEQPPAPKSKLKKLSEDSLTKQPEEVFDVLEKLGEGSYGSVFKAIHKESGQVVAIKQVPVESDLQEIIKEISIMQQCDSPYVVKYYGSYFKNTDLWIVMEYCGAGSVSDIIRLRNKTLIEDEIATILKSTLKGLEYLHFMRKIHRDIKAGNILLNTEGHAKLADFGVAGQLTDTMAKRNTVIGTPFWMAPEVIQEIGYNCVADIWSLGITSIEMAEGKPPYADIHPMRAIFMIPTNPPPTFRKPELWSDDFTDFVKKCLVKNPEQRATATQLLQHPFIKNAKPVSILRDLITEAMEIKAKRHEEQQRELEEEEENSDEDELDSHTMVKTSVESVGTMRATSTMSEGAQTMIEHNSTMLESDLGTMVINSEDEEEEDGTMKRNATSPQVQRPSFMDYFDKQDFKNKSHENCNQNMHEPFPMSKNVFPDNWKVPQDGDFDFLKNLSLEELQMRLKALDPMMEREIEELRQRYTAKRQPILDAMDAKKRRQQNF
Particulars: at 0.1 µM.

In assay [19] the target is T5, Serine/threonine-protein kinase 3 (Homo sapiens). Particulars: at 1 µM.
Assay [20] deals with Serine/threonine-protein kinase 26 (Homo sapiens) (UniProt Q9P289). Particulars: at 0.1 µM.
Serine/threonine-protein kinase 26 (Homo sapiens), sequence (Q9P289 2-416 limits assumed): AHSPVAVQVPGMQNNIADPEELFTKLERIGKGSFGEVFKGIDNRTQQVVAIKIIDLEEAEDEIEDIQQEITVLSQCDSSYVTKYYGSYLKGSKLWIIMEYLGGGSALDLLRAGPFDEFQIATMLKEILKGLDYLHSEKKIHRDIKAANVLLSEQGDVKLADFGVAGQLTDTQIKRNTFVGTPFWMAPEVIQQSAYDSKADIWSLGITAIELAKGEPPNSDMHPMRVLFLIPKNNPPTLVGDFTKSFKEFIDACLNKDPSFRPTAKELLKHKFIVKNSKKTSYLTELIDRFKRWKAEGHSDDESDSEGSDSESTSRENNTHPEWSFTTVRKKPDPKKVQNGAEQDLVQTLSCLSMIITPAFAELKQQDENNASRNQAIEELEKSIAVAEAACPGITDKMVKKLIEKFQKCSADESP

Mitogen-activated protein kinase kinase kinase kinase 4 (Homo sapiens), sequence (O95819 2-1239 limits assumed): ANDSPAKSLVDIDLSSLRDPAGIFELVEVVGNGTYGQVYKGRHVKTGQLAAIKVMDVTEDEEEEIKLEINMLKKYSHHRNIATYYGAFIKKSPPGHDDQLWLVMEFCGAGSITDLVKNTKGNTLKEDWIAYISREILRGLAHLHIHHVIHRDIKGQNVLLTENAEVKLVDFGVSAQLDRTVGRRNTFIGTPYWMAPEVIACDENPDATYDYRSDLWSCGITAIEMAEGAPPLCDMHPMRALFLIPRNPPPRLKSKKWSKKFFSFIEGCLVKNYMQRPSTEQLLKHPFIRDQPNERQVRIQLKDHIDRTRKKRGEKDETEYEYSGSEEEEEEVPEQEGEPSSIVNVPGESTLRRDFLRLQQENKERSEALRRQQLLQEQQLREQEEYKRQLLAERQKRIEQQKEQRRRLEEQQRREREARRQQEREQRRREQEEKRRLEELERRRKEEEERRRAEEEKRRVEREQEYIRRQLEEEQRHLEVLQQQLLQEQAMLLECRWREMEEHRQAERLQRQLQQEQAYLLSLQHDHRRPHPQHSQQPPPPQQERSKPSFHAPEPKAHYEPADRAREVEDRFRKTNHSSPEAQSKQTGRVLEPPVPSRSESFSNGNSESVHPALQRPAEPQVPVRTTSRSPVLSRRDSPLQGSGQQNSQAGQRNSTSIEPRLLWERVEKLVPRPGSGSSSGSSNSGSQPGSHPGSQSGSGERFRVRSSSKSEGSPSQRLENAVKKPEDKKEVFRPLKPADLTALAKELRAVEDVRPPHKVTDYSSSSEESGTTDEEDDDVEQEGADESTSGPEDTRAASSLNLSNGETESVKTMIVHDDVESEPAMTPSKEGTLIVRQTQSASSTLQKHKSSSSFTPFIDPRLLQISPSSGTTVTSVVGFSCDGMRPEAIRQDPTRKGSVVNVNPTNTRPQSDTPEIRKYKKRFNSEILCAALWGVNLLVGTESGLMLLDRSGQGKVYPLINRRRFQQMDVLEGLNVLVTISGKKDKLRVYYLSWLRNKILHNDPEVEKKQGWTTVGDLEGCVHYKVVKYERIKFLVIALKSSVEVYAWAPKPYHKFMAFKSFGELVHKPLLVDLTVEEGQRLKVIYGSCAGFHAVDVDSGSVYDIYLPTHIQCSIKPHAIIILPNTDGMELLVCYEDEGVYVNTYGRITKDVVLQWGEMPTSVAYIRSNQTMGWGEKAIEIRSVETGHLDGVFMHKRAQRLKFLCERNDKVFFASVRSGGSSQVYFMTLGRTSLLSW
Aurora kinase B (Homo sapiens), sequence (Q96GD4 whole entry): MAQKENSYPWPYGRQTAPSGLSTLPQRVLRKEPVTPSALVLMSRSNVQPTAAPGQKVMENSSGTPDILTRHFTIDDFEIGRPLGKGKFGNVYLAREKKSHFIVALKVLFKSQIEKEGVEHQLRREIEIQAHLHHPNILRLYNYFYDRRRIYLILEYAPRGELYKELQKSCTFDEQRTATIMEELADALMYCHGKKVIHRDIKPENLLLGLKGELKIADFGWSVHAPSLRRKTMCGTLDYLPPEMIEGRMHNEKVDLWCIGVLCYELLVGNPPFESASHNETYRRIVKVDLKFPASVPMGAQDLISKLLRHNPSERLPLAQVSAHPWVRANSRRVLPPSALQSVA
Dual specificity mitogen-activated protein kinase kinase 1 (Homo sapiens), sequence (Q02750 whole entry): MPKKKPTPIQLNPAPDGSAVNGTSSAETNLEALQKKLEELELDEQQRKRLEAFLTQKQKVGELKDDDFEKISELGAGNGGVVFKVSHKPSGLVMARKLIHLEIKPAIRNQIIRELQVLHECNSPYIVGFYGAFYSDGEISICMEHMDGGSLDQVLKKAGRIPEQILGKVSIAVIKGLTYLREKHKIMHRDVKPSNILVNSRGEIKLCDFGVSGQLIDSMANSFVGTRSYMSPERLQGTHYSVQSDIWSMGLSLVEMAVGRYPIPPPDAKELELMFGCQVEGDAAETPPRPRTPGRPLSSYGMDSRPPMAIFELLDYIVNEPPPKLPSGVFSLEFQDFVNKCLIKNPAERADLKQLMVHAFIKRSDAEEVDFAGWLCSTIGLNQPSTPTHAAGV
Misshapen-like kinase 1 (Homo sapiens), sequence (Q8N4C8 whole entry, looked up): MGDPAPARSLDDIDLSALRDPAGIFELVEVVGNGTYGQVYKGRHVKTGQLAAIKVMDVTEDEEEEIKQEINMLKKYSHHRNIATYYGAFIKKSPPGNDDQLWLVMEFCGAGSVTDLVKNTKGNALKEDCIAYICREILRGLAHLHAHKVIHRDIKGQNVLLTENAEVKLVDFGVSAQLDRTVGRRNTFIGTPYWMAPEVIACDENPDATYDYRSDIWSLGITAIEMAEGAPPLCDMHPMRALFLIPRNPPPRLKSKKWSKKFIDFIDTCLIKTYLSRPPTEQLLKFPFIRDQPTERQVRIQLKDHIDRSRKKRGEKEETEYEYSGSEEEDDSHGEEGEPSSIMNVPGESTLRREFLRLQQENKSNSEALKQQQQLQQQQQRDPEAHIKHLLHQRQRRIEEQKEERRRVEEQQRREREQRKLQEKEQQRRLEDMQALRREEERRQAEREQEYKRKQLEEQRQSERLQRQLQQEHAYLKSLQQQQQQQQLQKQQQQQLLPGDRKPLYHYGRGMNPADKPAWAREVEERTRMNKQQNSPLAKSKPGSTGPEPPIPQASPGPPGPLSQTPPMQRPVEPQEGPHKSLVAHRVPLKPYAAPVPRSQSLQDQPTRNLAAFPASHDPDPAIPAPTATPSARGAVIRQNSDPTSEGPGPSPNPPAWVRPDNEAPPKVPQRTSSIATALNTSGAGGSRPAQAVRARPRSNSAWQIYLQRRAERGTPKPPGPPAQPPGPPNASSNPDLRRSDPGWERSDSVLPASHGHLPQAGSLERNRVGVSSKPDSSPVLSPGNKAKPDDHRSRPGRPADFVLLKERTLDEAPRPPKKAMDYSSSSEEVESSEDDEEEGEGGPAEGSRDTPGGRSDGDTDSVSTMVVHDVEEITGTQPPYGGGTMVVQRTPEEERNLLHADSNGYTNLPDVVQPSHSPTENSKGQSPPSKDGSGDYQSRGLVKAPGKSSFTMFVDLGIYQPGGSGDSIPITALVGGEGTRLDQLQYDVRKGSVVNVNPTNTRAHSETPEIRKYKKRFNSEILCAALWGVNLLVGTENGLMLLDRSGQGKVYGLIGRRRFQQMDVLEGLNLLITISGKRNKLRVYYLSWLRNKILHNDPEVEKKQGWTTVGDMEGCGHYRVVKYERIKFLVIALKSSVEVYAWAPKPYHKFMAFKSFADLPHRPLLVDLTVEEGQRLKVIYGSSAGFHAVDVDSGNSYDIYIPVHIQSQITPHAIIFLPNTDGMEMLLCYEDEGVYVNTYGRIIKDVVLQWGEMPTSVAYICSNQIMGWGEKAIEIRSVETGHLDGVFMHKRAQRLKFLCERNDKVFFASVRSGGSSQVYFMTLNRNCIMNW
Serine/threonine-protein kinase 10 (Homo sapiens), sequence (O94804 whole entry, looked up): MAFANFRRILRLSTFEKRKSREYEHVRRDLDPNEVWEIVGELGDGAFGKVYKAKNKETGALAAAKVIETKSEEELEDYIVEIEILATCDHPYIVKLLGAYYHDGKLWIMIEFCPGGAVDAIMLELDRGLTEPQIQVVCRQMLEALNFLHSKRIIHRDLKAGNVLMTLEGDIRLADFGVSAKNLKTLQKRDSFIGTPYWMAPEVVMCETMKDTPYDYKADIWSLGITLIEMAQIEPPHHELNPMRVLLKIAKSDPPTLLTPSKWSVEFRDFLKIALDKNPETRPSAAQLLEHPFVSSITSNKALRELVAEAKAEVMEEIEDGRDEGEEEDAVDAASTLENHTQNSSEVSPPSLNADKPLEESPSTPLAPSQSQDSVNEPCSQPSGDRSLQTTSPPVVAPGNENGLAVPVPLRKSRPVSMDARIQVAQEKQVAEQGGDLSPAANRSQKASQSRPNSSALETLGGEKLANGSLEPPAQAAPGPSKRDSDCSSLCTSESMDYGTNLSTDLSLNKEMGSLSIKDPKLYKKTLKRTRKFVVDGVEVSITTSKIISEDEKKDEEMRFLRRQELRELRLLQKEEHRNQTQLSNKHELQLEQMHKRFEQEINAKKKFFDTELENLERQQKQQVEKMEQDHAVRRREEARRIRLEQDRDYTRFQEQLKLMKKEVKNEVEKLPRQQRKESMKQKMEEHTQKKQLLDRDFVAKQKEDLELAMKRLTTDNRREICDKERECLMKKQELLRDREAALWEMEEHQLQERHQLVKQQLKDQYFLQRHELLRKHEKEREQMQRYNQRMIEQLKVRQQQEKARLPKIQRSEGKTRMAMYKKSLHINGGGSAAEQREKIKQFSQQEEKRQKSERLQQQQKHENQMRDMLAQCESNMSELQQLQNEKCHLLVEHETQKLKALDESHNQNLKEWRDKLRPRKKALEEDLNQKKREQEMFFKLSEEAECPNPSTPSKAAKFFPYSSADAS

For `CS(=O)(=O)Nc1cccc(-c2ccc3c(NC(=O)C4CC4)n[nH]c3c2)c1`, the inhibition was 12.4% in [1]; 1.84% in assay [2]; 3.58% in [3]; 1.43% in assay [4]; 15.6% in [5]; 3.13% in assay [6]. The inhibition in assay [7] worked out at 10.2%; in assay [8] it was 1.94%; in [9], 2.98%; in [10], 2.8%; in assay [11], 6.35%; in [12] it was 0.37%. Besides, the inhibition in assay [13] turned out to be 0.96%; in [14], 1.34%; in assay [15] it was 6.69%; in assay [16] it was 3.33%; in [17], 4.09%; in assay [18], 3.45%. Also, the results for the inhibition in assay [19] and in assay [20] were 4.09% and -3.32%, respectively.

For `Cc1cc(-c2ccccn2)cc(C)c1/C=C/c1cncc(-c2nn[nH]n2)c1`, the inhibition in assay [1] came to 5.71%; in assay [2], 2.09%; in assay [3] it was 7.42%; in [4], 4.2%; in assay [5] it was 19.6%; in [6], 6.35%. Moreover, the inhibition in assay [7] was 13.7%; in assay [8], -1.16%; in assay [9], 3.53%; in assay [10], 2.48%; in assay [11] it was 13.5%; in assay [12], 3.04%. For the same molecule, the inhibition in [13] amounted to 4.93%; in assay [14] it was 2.69%; in assay [15] it was 9.19%; in [16] it was 3.88%; in assay [17] it was 8.04%; in assay [18], 3.7%. The inhibition in assay [19] was 7.75%; in [20], -1.78%.

Turning to `CN(C)c1cc2c(Nc3ccc4c(cnn4Cc4ccccc4)c3)ncnc2cn1`, the inhibition was 12.8% in assay [1]; -0.85% in [2]; 8.49% in assay [3]; 2.76% in [4]; 27.6% in assay [5]; 6.27% in assay [6]. Besides, the inhibition in assay [7] was 13.9%; in assay [8], 0.85%; in assay [9], 0.49%; in assay [10] it was 2.93%; in assay [11], 6.51%; in [12], 3.44%. The inhibition in assay [13] was found to be 2.77%; in assay [14] it was 3.28%; in [15], 4.78%; in assay [16], 3.03%; in [17], 1.68%; in [18], 4.54%. Further, the inhibition in assay [19] is 2.67%; in assay [20], -1.9%.

On to `CN1CCN(C(=O)c2ccc(NC(=O)Nc3ccc(N(C)c4ccnc(Nc5ccc(CS(C)(=O)=O)cc5)n4)cc3)cc2)CC1`, for which the inhibition in assay [1] came to 85.9%; in [2], 68.5%; in assay [3], 72.8%; in assay [4], 88.4%; in assay [5], 95.3%; in [6] it was 26.3%. Further, the inhibition stood at 67.7% in [7]; 4.67% in assay [8]; 32.7% in [9]; 13% in assay [10]; 58.6% in assay [11]; 1.05% in assay [12]. Further, the inhibition in [13] worked out at 10.8%; in assay [14] it was 7.54%; in assay [15], 42.4%; in assay [16], 16.1%; in assay [17] it was 60.9%; in assay [18], 6.27%. Further, the inhibition in assay [19] is 28.3%; in assay [20], 1.7%.

With `NC(=O)c1sc(-n2cnc3ccccc32)cc1OCc1ccccc1Br`, the inhibition in assay [1] stood at 4.39%; in assay [2], 4.16%; in assay [3], 9.94%; in [4] it was 1.83%; in [5], 8.84%; in [6], 17.4%. Further, the inhibition in [7] came out at 60.6%; in assay [8], 2.47%; in [9] it was 8.46%; in assay [10], 4.11%; in [11] it was 11.3%; in [12], 3.81%. Besides, the inhibition came to 4.35% in assay [13]; 5.6% in assay [14]; 9.1% in [15]; 1.82% in assay [16]; 7.07% in [17]; 4.03% in [18]. For the same molecule, the inhibition in assay [19] was 5.83%; in assay [20], -1.18%.

In the case of `NC(=O)c1cccc(Nc2nccc(Nc3cccc(F)c3)n2)c1`, the inhibition in [1] was 65.5%; in assay [2] it was 12.6%; in [3], 49.3%; in assay [4], 25.6%; in assay [5], 85.2%; in assay [6] it was -0.14%. For the same molecule, the inhibition in assay [7] was 12.3%; in [8], 0.98%; in [9] it was 14.1%; in assay [10] it was 8.77%; in assay [11], 44.9%; in assay [12] it was -0.23%. The inhibition was 1.42% in assay [13]; 6.07% in assay [14]; 33.3% in [15]; 0.59% in assay [16]; 12.2% in [17]; 1.63% in assay [18]. Besides, the inhibition in [19] was 6.4%; in assay [20] it was -0.81%.

For the molecule `Nc1nccc(-c2c(-c3ccc(F)cc3)ncn2CCCN2CCOCC2)n1`, the inhibition in assay [1] is 8.99%; in [2] it was 2.68%; in assay [3], 4.99%; in assay [4], 0.25%; in assay [5], -2.92%; in [6], 3.38%. In addition, the inhibition in assay [7] was 7.74%; in [8], 2.02%; in assay [9] it was -0.39%; in assay [10] it was 3.81%; in assay [11] it was 8.06%; in assay [12] it was 5.23%. In addition, the inhibition worked out at 4.45% in [13]; 5.84% in assay [14]; 7.98% in assay [15]; 3.71% in assay [16]; 5.25% in [17]; 4.5% in assay [18]. Besides, the inhibition in assay [19] was 5.71%; in [20], -0.66%.

By inhibition is commonly meant the drop in the measured response relative to a control, in per cent.
